Assay results taken from PubChem BioAssay AID1159580 (chemical genetic matrix, 2015).
Where “and” joins values, the source holds several entries; their conditions need not be identical. Identical values can stand only once. Among all 5,500 compounds or so, about 2,000 (36%) were called active. Another 18% or so got no clear call; they are omitted. Cut-off read from the data, not from the text of the source: active = normalized growth mostly below about 0.91 (no sharp cut-off); inconclusive = no clear call, values can overlap the other calls; inactive = mostly above about 0.92. Some of the results follow.

Test: chemical genetic growth profiling, strain panel (AID 1159580);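 note: tested at 20 µM; growth read once vehicle control cultures reached saturation at 30 °C; 1 = growth at the plate median or of vehicle wells; lower values mean less growth of the strain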
Settings: growth OD

Measured: normalized growth

C=C1C(N)CC2CC1C2(C)C (stereo not given)
inactive: S. cerevisiae deletion strains, locus YAL021C, strain ccr4, stronger effect = lower value 1.01 | S. cerevisiae deletion strains, locus YAL026C, strain drs2, stronger effect = lower value 1.01 | S. cerevisiae deletion strains, locus YAL030W, strain snc1, stronger effect = lower value 1.01 | S. cerevisiae deletion strains, locus YBL061C, strain skt5, stronger effect = lower value 1 | S. cerevisiae deletion strains, locus YBR009C, strain hhf1, stronger effect = lower value 1.01 | S. cerevisiae deletion strains, locus YBR021W, strain FUR4, stronger effect = lower value 1 | S. cerevisiae deletion strains, locus YBR023C, strain chs3, stronger effect = lower value 0.985 | S. cerevisiae deletion strains, locus YBR171W, strain sec66, stronger effect = lower value 0.99 | S. cerevisiae deletion strains, locus YBR229C, strain ROT2, stronger effect = lower value 1.01 | S. cerevisiae deletion strains, locus YBR231C, strain swc5, stronger effect = lower value 0.999 | S. cerevisiae deletion strains, locus YBR279W, strain paf1, stronger effect = lower value 0.997 | S. cerevisiae deletion strains, locus YCL011C, strain gbp2, stronger effect = lower value 0.983 | S. cerevisiae deletion strains, locus YCL016C, strain dcc1, stronger effect = lower value 1.01 | S. cerevisiae deletion strains, locus YCL029C, strain bik1, stronger effect = lower value 1.02 | S. cerevisiae deletion strains, locus YCL069W, strain vba3, stronger effect = lower value 0.996 | S. cerevisiae deletion strains, locus YCR088W, strain abp1, stronger effect = lower value 0.989 | S. cerevisiae deletion strains, locus YDL005C, strain med2, stronger effect = lower value 0.991 | S. cerevisiae deletion strains, locus YDL035C, strain GPR1, stronger effect = lower value 0.994 | S. cerevisiae deletion strains, locus YDL040C, strain nat1, stronger effect = lower value 0.994 | S. cerevisiae deletion strains, locus YDL074C, strain BRE1, stronger effect = lower value 1.02 | S. cerevisiae deletion strains, locus YDL101C, strain DUN1, stronger effect = lower value 1.03 | S. cerevisiae deletion strains, locus YDL134C, strain PPH21, stronger effect = lower value 1.03 | S. cerevisiae deletion strains, locus YDL185W, strain tfp1, stronger effect = lower value 1.01 | S. cerevisiae deletion strains, locus YDL192W, strain arf1, stronger effect = lower value 0.996 | S. cerevisiae deletion strains, locus YDR001C, strain nth1, stronger effect = lower value 1 | S. cerevisiae deletion strains, locus YDR069C, strain doa4, stronger effect = lower value 0.98 | S. cerevisiae deletion strains, locus YDR101C, strain arx1, stronger effect = lower value 0.979 | S. cerevisiae deletion strains, locus YDR137W, strain rgp1, stronger effect = lower value 1 | S. cerevisiae deletion strains, locus YDR150W, strain NUM1, stronger effect = lower value 0.998 | S. cerevisiae deletion strains, locus YDR159W, strain sac3, stronger effect = lower value 0.975 | S. cerevisiae deletion strains, locus YDR162C, strain NBP2, stronger effect = lower value 1.01 | S. cerevisiae deletion strains, locus YDR195W, strain ref2 0.977 | S. cerevisiae deletion strains, locus YDR297W, strain sur2, stronger effect = lower value 1 | S. cerevisiae deletion strains, locus YDR318W, strain mcm21, stronger effect = lower value 1 | S. cerevisiae deletion strains, locus YDR334W, strain swr1, stronger effect = lower value 0.99 | S. cerevisiae deletion strains, locus YDR335W, strain msn5, stronger effect = lower value 0.995 | S. cerevisiae deletion strains, locus YDR388W, stronger effect = lower value 1 | S. cerevisiae deletion strains, locus YDR392W, strain spt3, stronger effect = lower value 1.01 | S. cerevisiae deletion strains, locus YDR502C, strain sam2, stronger effect = lower value 1.04 | S. cerevisiae deletion strains, locus YEL003W, strain gim4, stronger effect = lower value 0.998 | S. cerevisiae deletion strains, locus YEL037C, strain rad23, stronger effect = lower value 0.99 | S. cerevisiae deletion strains, locus YEL061C, strain CIN8 (second series), stronger effect = lower value 1.01 | S. cerevisiae deletion strains, locus YER015W, strain faa2, stronger effect = lower value 0.99 | S. cerevisiae deletion strains, locus YER016W, strain bim1, stronger effect = lower value 0.994 | S. cerevisiae deletion strains, locus YER110C, stronger effect = lower value 1.02 | S. cerevisiae deletion strains, locus YER111C, strain swi4, stronger effect = lower value 0.989 | S. cerevisiae deletion strains, locus YER155C, strain BEM2 (second series), stronger effect = lower value 1 | S. cerevisiae deletion strains, locus YER155C, strain BEM2, stronger effect = lower value 1 | S. cerevisiae deletion strains, locus YER167W, strain BCK2, stronger effect = lower value 1 | S. cerevisiae deletion strains, locus YFR010W, strain ubp6, stronger effect = lower value 1.01 | S. cerevisiae deletion strains, locus YGL078C, strain dbp3, stronger effect = lower value 1.04 | S. cerevisiae deletion strains, locus YGL086W, strain mad1, stronger effect = lower value 1 | S. cerevisiae deletion strains, locus YGL167C, strain pmr1, stronger effect = lower value 0.99 | S. cerevisiae deletion strains, locus YGL173C, strain kem1, stronger effect = lower value 0.998 | S. cerevisiae deletion strains, locus YGL227W, strain vid30, stronger effect = lower value 1 | S. cerevisiae deletion strains, locus YGL240W, strain doc1, stronger effect = lower value 0.994 | S. cerevisiae deletion strains, locus YGL248W, strain PDE1, stronger effect = lower value 1.04 | S. cerevisiae deletion strains, locus YGL253W, strain hxk2, stronger effect = lower value 1 | S. cerevisiae deletion strains, locus YGR078C, strain PAC10, stronger effect = lower value 1.04 | S. cerevisiae deletion strains, locus YGR135W, strain pre9, stronger effect = lower value 1.06 | S. cerevisiae deletion strains, locus YGR252W, strain gcn5, stronger effect = lower value 1.09 | S. cerevisiae deletion strains, locus YHR013C, strain ard1, stronger effect = lower value 1 | S. cerevisiae deletion strains, locus YHR027C, strain rpn1, stronger effect = lower value 0.996 | S. cerevisiae deletion strains, locus YHR030C, strain SLT2, stronger effect = lower value 0.996 | S. cerevisiae deletion strains, locus YHR079C, strain IRE1 (second series), stronger effect = lower value 1.01 | S. cerevisiae deletion strains, locus YHR079C, strain IRE1, stronger effect = lower value 0.994 | S. cerevisiae deletion strains, locus YHR094C, strain hxt1, stronger effect = lower value 1.02 | S. cerevisiae deletion strains, locus YHR129C, strain ARP1, stronger effect = lower value 1.01 | S. cerevisiae deletion strains, locus YHR142W, strain chs7, stronger effect = lower value 1.01 | S. cerevisiae deletion strains, locus YHR200W, strain rpn10, stronger effect = lower value 1.03 | S. cerevisiae deletion strains, locus YIL066C, strain RNR3, stronger effect = lower value 1.01 | S. cerevisiae deletion strains, locus YIL073C, strain SPO22, stronger effect = lower value 1.06 | S. cerevisiae deletion strains, locus YIL125W, strain kgd1, stronger effect = lower value 1.01 | S. cerevisiae deletion strains, locus YIR030C, strain dcg1, stronger effect = lower value 0.996 | S. cerevisiae deletion strains, locus YJL092W, strain hpr5, stronger effect = lower value 0.995 | S. cerevisiae deletion strains, locus YJL095W, strain BCK1 (second series), stronger effect = lower value 1.02 | S. cerevisiae deletion strains, locus YJL095W, strain BCK1, stronger effect = lower value 1.05 and 0.98 | S. cerevisiae deletion strains, locus YJL115W, strain asf1, stronger effect = lower value 0.99 | S. cerevisiae deletion strains, locus YJL129C, strain trk1, stronger effect = lower value 1.01 | S. cerevisiae deletion strains, locus YJL134W, strain LCB3, stronger effect = lower value 1 | S. cerevisiae deletion strains, locus YJL154C, strain vps35, stronger effect = lower value 0.998 | S. cerevisiae deletion strains, locus YJL164C, strain tpk1, stronger effect = lower value 0.997 | S. cerevisiae deletion strains, locus YJL166W, strain qcr8, stronger effect = lower value 0.997 | S. cerevisiae deletion strains, locus YJL168C, strain set2, stronger effect = lower value 1.01 | S. cerevisiae deletion strains, locus YJL187C, strain SWE1 (second series), stronger effect = lower value 1.05 | S. cerevisiae deletion strains, locus YJL187C, strain SWE1, stronger effect = lower value 0.997 | S. cerevisiae deletion strains, locus YJR066W, strain TOR1, stronger effect = lower value 0.953 | S. cerevisiae deletion strains, locus YKL009W, strain mrt4, stronger effect = lower value 0.998 | S. cerevisiae deletion strains, locus YKL068W, stronger effect = lower value 1.01 | S. cerevisiae deletion strains, locus YKL085W, strain MDH1 (second series), stronger effect = lower value 1.01 | S. cerevisiae deletion strains, locus YKL085W, strain MDH1, stronger effect = lower value 1.01 | S. cerevisiae deletion strains, locus YKL160W, strain elf1, stronger effect = lower value 0.998 | S. cerevisiae deletion strains, locus YKL190W, strain CNB1, stronger effect = lower value 1.01 | S. cerevisiae deletion strains, locus YKR001C, strain vps1, stronger effect = lower value 1.01 | S. cerevisiae deletion strains, locus YKR026C, strain gcn3, stronger effect = lower value 0.999 | S. cerevisiae deletion strains, locus YKR091W, strain srl3, stronger effect = lower value 0.996 | S. cerevisiae deletion strains, locus YLL001W, strain dnm1, stronger effect = lower value 1 | S. cerevisiae deletion strains, locus YLL026W, stronger effect = lower value 0.983 | S. cerevisiae deletion strains, locus YLL041C, strain sdh2, stronger effect = lower value 1.02 | S. cerevisiae deletion strains, locus YLR027C, strain aat2, stronger effect = lower value 0.985 | S. cerevisiae deletion strains, locus YLR039C, strain RIC1, stronger effect = lower value 1.06 | S. cerevisiae deletion strains, locus YLR058C, strain SHM2, stronger effect = lower value 1.02 | S. cerevisiae deletion strains, locus YLR102C, strain apc9, stronger effect = lower value 1 | S. cerevisiae deletion strains, locus YLR113W, strain HOG1, stronger effect = lower value 0.975 | S. cerevisiae deletion strains, locus YLR221C, strain rsa3, stronger effect = lower value 1 | S. cerevisiae deletion strains, locus YLR258W, strain gsy2, stronger effect = lower value 0.993 | S. cerevisiae deletion strains, locus YLR262C, strain YPT6 (second series), stronger effect = lower value 1.02 | S. cerevisiae deletion strains, locus YLR268W, strain sec22, stronger effect = lower value 0.992 | S. cerevisiae deletion strains, locus YLR320W, strain mms22, stronger effect = lower value 1 | S. cerevisiae deletion strains, locus YLR342W, strain FKS1, stronger effect = lower value 0.994 | S. cerevisiae deletion strains, locus YLR357W, strain rsc2, stronger effect = lower value 0.968 | S. cerevisiae deletion strains, locus YLR370C, strain arc18, stronger effect = lower value 0.986 | S. cerevisiae deletion strains, locus YLR371W, strain rom2, stronger effect = lower value 1 | S. cerevisiae deletion strains, locus YLR384C, strain iki3, stronger effect = lower value 0.999 | S. cerevisiae deletion strains, locus YLR418C, strain cdc73, stronger effect = lower value 1.05 | S. cerevisiae deletion strains, locus YML016C, strain PPZ1, stronger effect = lower value 1.01 | S. cerevisiae deletion strains, locus YML032C, strain rad52, stronger effect = lower value 1 | S. cerevisiae deletion strains, locus YML120C, strain ndi1, stronger effect = lower value 1.01 | S. cerevisiae deletion strains, locus YML124C, strain tub3, stronger effect = lower value 0.999 | S. cerevisiae deletion strains, locus YMR058W, strain fet3, stronger effect = lower value 1 | S. cerevisiae deletion strains, locus YMR078C, strain ctf18, stronger effect = lower value 1.01 | S. cerevisiae deletion strains, locus YMR125W, strain sto1, stronger effect = lower value 0.982 | S. cerevisiae deletion strains, locus YMR129W, stronger effect = lower value 1.02 | S. cerevisiae deletion strains, locus YMR205C, strain PFK2, stronger effect = lower value 0.997 | S. cerevisiae deletion strains, locus YMR223W, strain ubp8, stronger effect = lower value 1.02 | S. cerevisiae deletion strains, locus YMR231W, strain pep5, stronger effect = lower value 0.995 | S. cerevisiae deletion strains, locus YMR263W, strain SAP30, stronger effect = lower value 1.02 | S. cerevisiae deletion strains, locus YMR307W, strain GAS1, stronger effect = lower value 0.976 | S. cerevisiae deletion strains, locus YNL067W, strain RPL9B, stronger effect = lower value 1.03 | S. cerevisiae deletion strains, locus YNL071W, strain lat1, stronger effect = lower value 0.999 | S. cerevisiae deletion strains, locus YNL153C, strain GIM3, stronger effect = lower value 1.04 | S. cerevisiae deletion strains, locus YNL183C, strain NPR1, stronger effect = lower value 0.957 | S. cerevisiae deletion strains, locus YNL209W, strain ssb2, stronger effect = lower value 0.978 | S. cerevisiae deletion strains, locus YNL233W, strain BNI4, stronger effect = lower value 1.04 | S. cerevisiae deletion strains, locus YNL248C, strain rpa49, stronger effect = lower value 1.02 | S. cerevisiae deletion strains, locus YNL250W, strain rad50, stronger effect = lower value 1.03 | S. cerevisiae deletion strains, locus YNL271C, strain bni1, stronger effect = lower value 1.01 | S. cerevisiae deletion strains, locus YNL298W, strain CLA4, stronger effect = lower value 1.01 | S. cerevisiae deletion strains, locus YNL307C, strain MCK1, stronger effect = lower value 1.02 | S. cerevisiae deletion strains, locus YNL322C, strain KRE1 (second series), stronger effect = lower value 0.983 | S. cerevisiae deletion strains, locus YNR049C, strain mso1, stronger effect = lower value 0.992 | S. cerevisiae deletion strains, locus YNR052C, strain pop2, stronger effect = lower value 1.03 | S. cerevisiae deletion strains, locus YOL012C, strain htz1 1.56 | S. cerevisiae deletion strains, locus YOL147C, strain pex11, stronger effect = lower value 1.01 | S. cerevisiae deletion strains, locus YOR001W, strain rrp6, stronger effect = lower value 1.01 | S. cerevisiae deletion strains, locus YOR061W, strain CKA2, stronger effect = lower value 1.01 | S. cerevisiae deletion strains, locus YOR069W, strain VPS5, stronger effect = lower value 1.01 | S. cerevisiae deletion strains, locus YOR070C, strain gyp1, stronger effect = lower value 0.98 | S. cerevisiae deletion strains, locus YOR080W, strain dia2, stronger effect = lower value 0.998 | S. cerevisiae deletion strains, locus YOR083W, strain WHI5, stronger effect = lower value 0.994 | S. cerevisiae deletion strains, locus YOR106W, strain vam3, stronger effect = lower value 1.01 | S. cerevisiae deletion strains, locus YOR136W, strain idh2, stronger effect = lower value 1.01 | S. cerevisiae deletion strains, locus YOR144C, strain elg1, stronger effect = lower value 1 | S. cerevisiae deletion strains, locus YOR184W, strain ser1, stronger effect = lower value 0.995 | S. cerevisiae deletion strains, locus YOR231W, strain MKK1, stronger effect = lower value 0.969 | S. cerevisiae deletion strains, locus YOR265W, strain rbl2, stronger effect = lower value 0.981 | S. cerevisiae deletion strains, locus YOR270C, strain vph1, stronger effect = lower value 1.03 | S. cerevisiae deletion strains, locus YOR290C, strain snf2, stronger effect = lower value 0.994 | S. cerevisiae deletion strains, locus YOR316C, strain cot1, stronger effect = lower value 1.02 | S. cerevisiae deletion strains, locus YPL051W, strain arl3, stronger effect = lower value 0.972 | S. cerevisiae deletion strains, locus YPL078C, strain atp4, stronger effect = lower value 1 | S. cerevisiae deletion strains, locus YPL106C, strain sse1, stronger effect = lower value 0.963 | S. cerevisiae deletion strains, locus YPL240C, strain hsp82, stronger effect = lower value 0.996 | S. cerevisiae deletion strains, locus YPL256C, strain CLN2, stronger effect = lower value 1.01 | S. cerevisiae deletion strains, locus YPR119W, strain clb2, stronger effect = lower value 1 | S. cerevisiae deletion strains, locus YPR141C, strain kar3, stronger effect = lower value 0.993 | S. cerevisiae deletion strains, locus YPR163C, strain tif3, stronger effect = lower value 1.01 | S. cerevisiae deletion strains, locus YPR167C, strain met16, stronger effect = lower value 1.01 | S. cerevisiae deletion strains, strain wtn01, stronger effect = lower value 0.986 | S. cerevisiae strains, strain wild type, stronger effect = lower value 1.02
